The text below walks through data of PubChem BioAssay (NCATS).

Results filed as inconclusive are left out. Activity calls are given as the source filed them. Calls come from the whole dose curve; as a rule, active = well fitted cell-killing curve with a large enough effect; inconclusive = small, poorly fitted or top-dose-only effect, or effect the other way; inactive = no such curve, though single readings can be large or run the other way.
Potency is the fitted concentration of half-maximal effect.

This experiment can be described thus: Quantitative High-Throughput drug screen in 47 multiple myeloma cell lines against the NCATS MIPE library collection: JIM1_ECACC cell viability assay (AID 1918964). Particulars: JIM1 myeloma viability, CellTiter-Glo ATP luminescence, 48 h; series mostly up to 45.8 µM; viability (% of DMSO): at the top concentration. The source says: PI: Beverly A. Mock Ph.D.
Laboratory of Cancer Biology and Genetics,
Center for Cancer Research, National Cancer Institute,
National Institute of Health, Bethesda, Maryland
Drug resistance and disease progression are common in multiple myeloma (MM) patients, underscoring the need for new therapeutic combinations. […] We hypothesized that effective combinations would reduce MYC expression and enhance p16 activity. […] These preclinical data identify potentially useful drug combinations for evaluation in drug-resistant MM and reveal potential mechanisms of combined drug sensitivity.
Described herein is the primary MIPE qHTS used to cherrypick compounds. Validated compounds were then further tested for potential synergistic activiy.
[1] Peat TJ, Gaikwad SM, Dubois W, Gyabaah-Kessie N, Zhang S, Gorjifard S, Phyo Z, Andres M, Hughitt VK, Simpson RM, Miller MA, Girvin AT, Taylor A, Williams D, D'Antonio N, Zhang Y, Rajagopalan A, Flietner E, Wilson K, Zhang X, Shinn P, Klumpp-Thomas C, McKnight C, Itkin Z, Chen L, Kazandijian D, Zhang J, Michalowski AM, Simmons JK, Keats J, Thomas CJ, Mock BA. Drug combinations identified by high-throughput screening promote cell cycle transition and upregulate Smad pathways in myeloma. Cancer Lett. 2023 Aug 1;568:216284. doi: 10.1016/j.canlet.2023.216284. Epub 2023 Jun 24. PMID: 37356470; PMCID: PMC10408729.
SEQUENCE No. (e.g., 1, 2, 3, etc.); […] (e.g., Cells, Incubation, Reagent, etc.); VALUE and DESCRIPTION.
1; Cells; 5 uL; white, solid bottom 1536-well Greiner assay plate.
2; Compounds; 23 nL; Kalypsis pin tool (Wako USA) equipped with a 1536-well pin head to transfer to the assay plates.
3; Incubation; 48 hours; 37C incubation.
4; Reagent;5uL; CellTiter Glo (Promega).
5; Detector; 425V; Luminescence; Viewlux PerkinElmer.
NOTES (numbers refer to Sequence numbers above)
1. The cell-based screening methods employed in this study were like those previously published. Briefly, the corresponding myeloma cell lines were screened in 1,536-well plates with 500 cells, 5-uL per well for inhibition of cell viability (assessed by measuring ATP levels with CellTiterGlo).
2. NCATS MIPE 4.0 library of approved and investigational drugs were added using the Kalypsis pin tool. Wells treated with DMSO only for 100% viability and media only wells for 0% viability were used as controls.
3. The assay plates were covered and incubated for 48 hours in a 37C, 5% CO2 incubator with controlled humidity.
4. After 48 hours, CellTilter-GloTM luminescent substrate mix (Promega) reagent was added to the assay plate and plates we incubated for 5 min at room temperature.
5. Signal was measured as median relative luminescence units on a ViewLux (PerkinElmer) multiplate reader.
[1] Heske CM, Davis MI, Baumgart JT, Wilson K, Gormally MV, Chen L, Zhang X, Ceribelli M, Duveau DY, Guha R, Ferrer M, Arnaldez FI, Ji J, Tran HL, Zhang Y, Mendoza A, Helman LJ, Thomas CJ. Matrix Screen Identifies Synergistic Combination of PARP Inhibitors and Nicotinamide Phosphoribosyltransferase (NAMPT) Inhibitors in Ewing Sarcoma. Clin Cancer Res. 2017 Dec 1;23(23):7301-7311. doi: 10.1158/1078-0432.CCR-17-1121. Epub 2017 Sep 12. PMID: 28899971; PMCID: PMC6636827.
As to `C[C@@H]1[C@@H](CC(C[C@H]2O[C@@H]3O[C@]4(C)CC[C@@H]5[C@H](C)CC[C@@H]([C@H]2C)[C@@]35OO4)C[S+](=O)([O-])c2ccc(COC(=O)N(C)C)cc2)O[C@@H]2O[C@]3(C)CC[C@H]4[C@H](C)CC[C@@H]1[C@@]24OO3` (some centres not stated), the Potency was 66.2 nM (active).

Consider `O=C1CC[C@@]2(O)[C@H]3Cc4ccc(O)c5c4[C@@]2(CCN3CC2CC2)[C@H]1O5`, for which the “viability (% of DMSO)” value is 114% (inactive).

Regarding `Fc1ccc(C(OCCN2CCN(CCCc3ccccc3)CC2)c2ccc(F)cc2)cc1`, the “viability (% of DMSO)” value is 126% (inactive).

For the compound `COC[C@H]1OC(=O)c2coc3c2[C@@]1(C)C1=C(C3=O)C2CCC(=O)[C@@]2(C)C[C@H]1OC(C)=O` (some centres not stated), the Potency is 8330 nM (active).

In the case of `COc1ccc(C(CN(C)C)C2(O)CCCCC2)cc1` (configuration not stated), the “viability (% of DMSO)” value is 113% (inactive).

Take `CN(C)[C@@H]1C(=O)C(C(N)=O)=C(O)[C@@]2(O)C(=O)C3=C(O)c4c(O)cccc4[C@@](C)(O)[C@H]3C[C@@H]12`: the “viability (% of DMSO)” value was 105% (inactive).

Turning to `C=C(C)[C@H]1Cc2c(ccc3c2O[C@@H]2COc4cc(OC)c(OC)cc4[C@@H]2C3=O)O1`, the Potency was 418 nM (active).

As to `N[C@@H](Cc1ccc(N(CCCl)CCCl)cc1)C(=O)O`, the Potency is 10500 nM (active).

On to `CCCC(C)(COC(N)=O)COC(=O)NC(C)C` (configuration not stated), for which the “viability (% of DMSO)” value was 129% (inactive).

With `C[C@@H]1O[C@@H](O[C@H]2C[C@@H](O)[C@]3(CO)[C@H]4[C@H](O)C[C@]5(C)[C@@H](C6=CC(=O)OC6)CC[C@]5(O)[C@@H]4CC[C@]3(O)C2)[C@H](O)[C@H](O)[C@H]1O`, the Potency is 13.2 nM (active).

On to `CN1CCN(C(=O)O[C@H]2c3nccnc3C(=O)N2c2ccc(Cl)cn2)CC1`, for which the “viability (% of DMSO)” value is 122% (inactive).

For `O=C(O)C(=O)c1cn(Cc2ccccc2)c2ccc(-c3ccc(OC(F)(F)F)cc3)cc12`, the “viability (% of DMSO)” value is 92.1% (inactive).

Turning to `CNCC(O)c1ccc(O)cc1` (configuration not stated), the “viability (% of DMSO)” value was 100% (inactive).

`CC(C)CC(N(C)C)C1(c2ccc(Cl)cc2)CCC1` (configuration not stated): the “viability (% of DMSO)” value is 85.4% (inactive).

On to `Cn1cc(C2=C(c3cn(C4CCN(Cc5ccccn5)CC4)c4ccccc34)C(=O)NC2=O)c2ccccc21`, for which the Potency was 1320 nM (active).

For the compound `CC(O)(CS(=O)(=O)c1ccc(F)cc1)C(=O)Nc1ccc(C#N)c(C(F)(F)F)c1` (configuration not stated), the Potency is 4180 nM (active).

For the compound `CC1=C2C[C@@H]3[C@@H](CC=C4C[C@@H](O)CC[C@@]43C)[C@@H]2CC[C@]12O[C@H]1C[C@H](C)CN[C@H]1[C@H]2C`, the “viability (% of DMSO)” value is 109% (inactive).
